# TDP-43 rescue – inhibitors of TDP-43 toxicity in yeast; Potency, µM (highest dose often 46.1 µM), actives largely listed as activators; yeast TDP-43 toxicity rescue, BacTiter-Glo growth, 24 h; hit rate 0.45% among 45,000; AID 1347073; active = well fitted activation curve with a large enough effect; note: 0% is about no effect; nearly all actives have a fitted effect of over 55% in size
#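 TDP-43-expressing yeast, pregrown in raffinose, seeded at OD600 0.02 in galactose medium with compound for 24 hr at 30 deg C. Growth read by BacTiter-Glo luminescence, so rescue of toxicity appears as activation.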
# * marks the source's active call; other numbers are inactive results; i = inactive. The entries come from a sample that favours hits as a whole. Potency is the fitted concentration of half-maximal effect.
SMILES,TDP-43 rescue
COc1ccc(CNC(=O)C(c2ccccc2F)N(C(=O)c2csnn2)C2CC2)cc1 (stereo not drawn),i
O=C(O)c1ccccc1OCCOc1ccccc1,22.4µM*
CC1(C)N=C(c2ccc(F)cc2)C(=O)N1CC(=O)Nc1ccccc1Cl,i
Cc1ccccc1NC(=O)c1sc2nc3c(cc2c1N)CCCC3,i
CCc1nc2c(OCCc3cccc(OC)c3)cccn2c1N(C)C(=O)c1cccs1,i
CC(=O)c1c(C)[nH]c(C(=O)Nc2nc(-c3ccccc3)c(C)s2)c1C,i
O=C(NCC1CCCCC1)c1cccc([N+](=O)[O-])c1,i
O=C(Nc1cccc(OC(F)(F)F)c1)C1Cc2c(-c3ccco3)ccnc2O1 (stereo not drawn),i
COc1ccc(N(C)C(=O)c2cc(S(=O)(=O)N3CCc4ccccc43)cn2C)c(OC)c1,i
COc1ccc(C(C)(O)c2nc(-c3csc4ccccc34)cs2)cc1 (stereo not drawn),17.8µM*
COc1ccc(Cl)cc1C(=O)OCC(=O)N1CCCC(C)C1 (stereo not drawn),i
CCSc1ncc(Cl)c(C(=O)N(Cc2ccc(C(C)(C)C)cc2)C2CCS(=O)(=O)C2)n1 (stereo not drawn),i
COc1ccccc1N1CCN(C(=O)c2ccc3c(c2)N(Cc2cc(C)ccc2C)C(=O)c2ccccc2S3(=O)=O)CC1,i
O=C(O)c1ccc(NC(=S)NC(=O)c2ccc(-c3ccccc3)cc2)cc1,12.6µM*
O=C(NCC1CCN(C(=O)c2cccc([N+](=O)[O-])c2)CC1)c1cccc([N+](=O)[O-])c1,i
CCc1cccc(C)c1NC(=O)Cn1cnc2c1c(=O)n(C)c(=O)n2C,i
COc1cc(/C=C/C(=O)OC(C)C(=O)Nc2ccc(Cl)cn2)ccc1OC(F)F (stereo not drawn),i
Cc1cc(NC(=O)c2cccc([N+](=O)[O-])c2)n(-c2ccccc2)n1,i
CC1=C(C(=O)N2CCN(c3cccc(C)c3C)CC2)C2(CCCCC2)OC1=O,i
CC(Cc1ccco1)NC(=O)c1ccc(C(F)(F)F)cc1 (stereo not drawn),i
CCc1nc2c(OCCC3CCCCC3)cccn2c1N(C)C(=O)c1ccccc1F,i
COc1cccc(C(=O)NCCCNC(=O)c2ccccn2)c1,i
CN(C)C(CNC(=O)c1ccc(-c2ccccc2)cc1)c1ccccc1 (stereo not drawn),i
Cn1c(SCC(=O)Nc2ccccc2)nnc1C(F)(F)F,i
Cc1ccccc1-c1cnn(-c2cccc([N+](=O)[O-])c2)c1N,12.6µM*
SMILES,TDP-43 rescue
COc1ccc(NC(=O)c2cc(S(=O)(=O)NCC3COc4ccccc4O3)ccc2F)cc1 (stereo not drawn),25.1µM*
CC(=O)c1ccc(NC(=O)CSc2nnc(-c3ccco3)o2)cc1,i
COC(=O)Nc1ccc(S(=O)(=O)N2CCC(C(=O)NCc3ccc4c(c3)OCO4)CC2)cc1,i
COc1cccc(C(C)(O)c2nc(-c3cncnc3)cs2)c1 (stereo not drawn),i
COc1cccc(NC(=O)N2CCC(NC(=O)C3CCCCC3)CC2)c1,i
COc1cc(-c2cc3nc(NCc4cccc(Cl)c4)ccn3n2)cc(OC)c1OC,14.1µM*
CCc1nc2ccc(C(=O)Nc3ccc4c(c3)OCC(=O)N4)cn2c1N(C)Cc1nccn1C,i
O=c1[nH]cnc2scc(-c3ccc(Br)cc3)c12,i
COc1ccc(CNCCC(c2ccc(C)cc2)c2ccco2)cc1 (stereo not drawn),i
CCCN(CC(=O)Nc1ccccc1Br)CC(=O)Nc1ccc(F)c(F)c1F,11.2µM*
CC(O)(c1cccc(F)c1)c1nc(-c2ccncc2)cs1 (stereo not drawn),i
O=C(NC1CCC(O)CC1)c1cccc2cccnc12 (stereo not drawn),i
O=C(NC(=S)NNC(=O)[C@H]1C[C@@H]1c1ccccc1)c1cccc(F)c1,12.6µM*
COc1ccccc1-c1ccc2c(c1)C(C)(Cc1ccc(Cl)c(Cl)c1)C(=O)N2 (stereo not drawn),i
CNc1cncc(-c2ccc(OC)c(OC)c2)n1,11.2µM*
Cc1ccc(C2CC(c3cccs3)=NN2C(=O)CCl)cc1 (stereo not drawn),12.6µM*
O=C(O)CCC(=O)Nc1cccc(-c2csc(-c3ccccc3)n2)c1,i
Cc1cccc(CNC(=O)C2CCN(c3nnc(-n4c(C)ccc4C)s3)CC2)c1,i
Cc1ccc(Cl)cc1NC(=O)N1CCC2(CC1)Oc1ccccc1C(=O)N2Cc1ccccc1F,i
CC(=O)N1c2ccc3ccccc3c2C(C)CC12CCCCC2 (stereo not drawn),14.1µM*
O=C(Nc1ccc(N2CCOCC2)cc1)c1cc2c(s1)CCCCC2,15.8µM*
O=C(COC(=O)CNC(=O)c1ccccc1)NC1CCCCC1,i
O=C(Nc1cccc(S(=O)(=O)Nc2ccc(Cl)cc2)c1)c1cc2c(s1)CCCC2,i
COc1ccc2c(c1)[nH]c1c(=O)n(CCN3CCOCC3)cnc12,i
Nc1c(-c2ccccc2)c(CN2CCOCC2)nn1-c1cccc([N+](=O)[O-])c1,i
SMILES,TDP-43 rescue
Cc1cc(C)c2cc(CN(CCCO)S(=O)(=O)c3ccccc3F)c(=O)[nH]c2c1,i
CC(O)(c1cccnc1)c1nc(-c2ccc3c(c2)OCO3)cs1 (stereo not drawn),i
CC(=O)OC[C@H]1COc2ccc3ccccc3c2[C@H]1N(C)C(C)=O,i
COc1cccc(/C=N/NC(=O)N/N=C/c2cccc(OC)c2O)c1O,i
C[n+]1cccc2c(Br)ccc([O-])c21,i
COc1ccc(Cl)cc1NC(=O)CCNS(=O)(=O)c1cccc2nonc12,i
CC(C)CCN1C(=O)c2ccccc2CC1(C)C(=O)NC1CCC(C)CC1 (stereo not drawn),i
COc1ccc(-c2ccc(C(=O)NCc3ccc(N4CCN(C)CC4)cc3)c3occc23)c(C)c1,i
Nn1c(SCc2cccc(Oc3ccccc3)c2)nnc1C(F)(F)F,12.6µM*
COc1ccc(C(=O)N2c3ccc(C)cc3C(C)(c3ccccc3)CC2(C)C)cc1 (stereo not drawn),i
Cc1ccc2cc3cc(C(=O)N(C)c4ccccc4C)oc3nc2c1,i
CCCCOC(=O)/C=C/c1ccc(OC(=O)OC)c(OC(=O)OC)c1,i
O=C(O)C(NS(=O)(=O)c1ccc(F)cc1)c1ccccc1 (stereo not drawn),i
CCCN(CC(=O)Nc1ccc(F)c(F)c1F)C(=O)c1ccc2c(c1)NC(=O)CS2,i
CC(=O)c1ccc(N2CCN(C(=O)c3cc(-c4ccncc4)nc4ccc(Cl)cc34)CC2)cc1,i
CCOc1ccccc1NC(=O)c1c(NC(=O)c2ccccc2C)sc2c1CCC(C)C2 (stereo not drawn),i
Cc1cc(C)cc(C(=O)Nc2nc3ccccc3[nH]2)c1,i
COC(=O)Cn1c(=O)c2cccn2c2cccnc21,i
O=C(NC(c1ccc(Cl)cc1)c1cnccn1)C1CCN(Cc2cccc(C(F)(F)F)c2)CC1 (stereo not drawn),i
COCCNC(=S)N/N=C(\C)c1cc2ccccc2o1,12.6µM*
O=C(Cc1ccccc1)NNC(=S)NC(=O)c1cccnc1,i

# Source: PubChem
